Experimental findings from PubChem BioAssay (NCI) are described below.

Structures are written as SMILES. About 83,000 compounds went through this panel and 20% of them were active in at least one assay; those are over-represented in the sample as a whole.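 Values shown are percent growth following 48 h exposure of cells in 96-well plates to a single concentration of compound; below 10 was considered active.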 Unmarked numbers belong to inactive results. Active and inactive are the calls of the source.

Among the test systems are NCI-H23 lung; NCI-H226 lung; NCI-H322M lung; HOP-62 NSCLC; NCI-H460 lung; HOP-92 NSCLC; NCI-H522 lung; A549/ATCC NSCLC; 786-0 renal; COLO 205 colon; DU-145 prostate; K-562 leukemia; MALME-3M melanoma; MDA-MB-231 breast; RXF 393 renal; SF-268 CNS; SF-295 CNS; SF-539 CNS; UACC-257 melanoma; M14 melanoma.
Assay in all cases: NCI-60 one-dose screen, 48 h (100 = growth as untreated, 0 = no growth, -100 = all killed)
Common to all, as to details: 10 µM unless noted

Regarding `COc1ccc(C/C(C)=C(\c2ccc(Cl)cc2)c2ccc(OCCN3CCCC3)cc2)cc1`, the growth was 85% in the test on NCI-H23 lung; 98.1% in the test on NCI-H226 lung; 91.6% with NCI-H322M lung; 94.6% in the test with HOP-62 NSCLC; 81.9% with NCI-H460 lung; 70.5% in the test with HOP-92 NSCLC. The growth is 90% in the test with NCI-H522 lung; 79% with A549/ATCC NSCLC; 83.7% in the test with 786-0 renal; 47.8% in the test on COLO 205 colon; 98.5% in the test with DU-145 prostate; 13% in the test with K-562 leukemia. The growth in the test with MALME-3M melanoma was 93.5%; in the test with MDA-MB-231 breast, 85.7%; with RXF 393 renal, 64.1%; in the test with SF-268 CNS, 86.5%; in the test with SF-295 CNS, 99.2%; in the test with SF-539 CNS, 88%. Besides, the growth in the test with UACC-257 melanoma was 93.5%; with M14 melanoma, 62.9%.
Turning to `COc1ccc(C2CC(c3ccccc3)=NN2C(=O)c2cc(OC)c(OC)c(OC)c2)cc1O` (stereo not given), the growth in the test on NCI-H23 lung is 35.6%; in the test on NCI-H226 lung, 27.4%; with NCI-H322M lung it was 57.5%; in the test on HOP-62 NSCLC it was 49.4%; with NCI-H460 lung, 6.52% (active); in the test on HOP-92 NSCLC, 28%. Besides, the growth in the test on NCI-H522 lung was -3.83% (active); in the test with A549/ATCC NSCLC, 29.5%; with 786-0 renal it was 20.4%; in the test on COLO 205 colon, 71%; in the test on DU-145 prostate, 25.8%; with K-562 leukemia, 14.1%. Further, the growth with MALME-3M melanoma was 81.8%; with MDA-MB-231 breast it was 8.45% (active); in the test with RXF 393 renal, -9.96% (active); in the test on SF-268 CNS, 49.9%; in the test on SF-295 CNS, 5.83% (active); in the test with SF-539 CNS, -15.7% (active). The figures for the growth with UACC-257 melanoma and in the test on M14 melanoma were 66.2% and 13.4%, respectively.
Turning to `C=CC(=O)Nc1cccc(Oc2nccc(Nc3nnc(-c4ccc(Br)cc4)s3)n2)c1`, the growth in the test on NCI-H23 lung was 90.8%; in the test on NCI-H226 lung, 105%; with NCI-H322M lung, 110%; with HOP-62 NSCLC it was 91%; with NCI-H460 lung, 101%; in the test with HOP-92 NSCLC it was 92%. For the same compound, the growth in the test on NCI-H522 lung was 84.4%; with A549/ATCC NSCLC, 100%; in the test on 786-0 renal, 101%; in the test with COLO 205 colon it was 108%; with DU-145 prostate it was 103%; in the test with K-562 leukemia it was 92.6%. The growth is 112% in the test on MALME-3M melanoma; 88.2% in the test with MDA-MB-231 breast; 101% with RXF 393 renal; 93.6% in the test with SF-268 CNS; 96% in the test with SF-295 CNS; 99.7% in the test with SF-539 CNS. The growth is 105% with UACC-257 melanoma and 116% with M14 melanoma.
On to `CCCc1cc(=O)oc2c(C(=O)CC(C)C)c(O)c(CC=C(C)C)c(O)c12`, for which the growth is -29.1% (active) with NCI-H23 lung; 23.5% with NCI-H226 lung; 22.3% in the test with NCI-H322M lung; 51.1% in the test on HOP-62 NSCLC; 15.8% with NCI-H460 lung; -25.5% (active) in the test with HOP-92 NSCLC. For the same compound, the growth with NCI-H522 lung was 16%; with A549/ATCC NSCLC, 23.8%; with 786-0 renal it was 29.2%; in the test on COLO 205 colon, 50.3%; with DU-145 prostate it was 31.3%; with K-562 leukemia, 14.3%. Besides, the growth in the test on MALME-3M melanoma was -6.82% (active); in the test on MDA-MB-231 breast, -15.9% (active); in the test with RXF 393 renal, 27.3%; in the test with SF-268 CNS, 26.5%; in the test on SF-295 CNS it was 17.8%; with SF-539 CNS, 42.2%. In addition, the growth in the test on UACC-257 melanoma was 22.7%; in the test on M14 melanoma it was 33.6%.
In the case of `C=CN(C(=O)N1CCN(c2cc3c(cc2F)c(=O)c(C(=O)O)cn3C2CC2)CC1)c1nc(-c2ccccc2)cs1`, the growth with NCI-H23 lung is 101%; in the test on NCI-H226 lung, 98.1%; in the test with NCI-H322M lung, 84.1%; in the test with HOP-62 NSCLC, 98.4%; in the test on NCI-H460 lung, 104%; in the test with HOP-92 NSCLC, 90.6%. Besides, the growth with NCI-H522 lung is 81.4%; with A549/ATCC NSCLC it was 102%; with 786-0 renal it was 90.1%; in the test on COLO 205 colon, 98.5%; in the test with DU-145 prostate, 107%; in the test with K-562 leukemia, 94.8%. Moreover, the growth in the test on MALME-3M melanoma is 107%; in the test with MDA-MB-231 breast, 90.4%; in the test on RXF 393 renal it was 103%; with SF-268 CNS, 99.4%; in the test on SF-295 CNS, 95.7%; in the test with SF-539 CNS it was 96.5%. Moreover, the growth in the test on UACC-257 melanoma was 100%; in the test on M14 melanoma, 105%.
For `COc1ccc(C(O)c2cc3c(N)c(C(=O)Nc4cccc5ccccc45)sc3nc2C)cc1` (stereo not given), the growth in the test on NCI-H23 lung was 23.3%; with NCI-H226 lung, 18.6%; in the test on NCI-H322M lung, 39.1%; with HOP-62 NSCLC, 25.6%; with NCI-H460 lung, -20.2% (active); in the test on HOP-92 NSCLC it was 51%. Moreover, the growth is 0% (active) with NCI-H522 lung; 11.6% with A549/ATCC NSCLC; 16.2% in the test with 786-0 renal; -34.3% (active) in the test on COLO 205 colon; 1.19% (active) with DU-145 prostate; 12% in the test on K-562 leukemia. Further, the growth in the test on MALME-3M melanoma is 27.7%; with MDA-MB-231 breast it was 13.6%; in the test with RXF 393 renal it was 27%; with SF-268 CNS, 9.53% (active); in the test with SF-295 CNS it was 12.9%; in the test on SF-539 CNS, 4.62% (active). Besides, the growth with UACC-257 melanoma was 35.3%; in the test with M14 melanoma, 15%.
As to `CC[C@H](Nc1nc(N)nc(C)c1C#N)c1nc2cccc(CN(C)c3ncc(C(=O)NO)cn3)c2c(=O)n1-c1ccccc1`, the growth with NCI-H23 lung is 11.6%; in the test with NCI-H226 lung it was 24.3%; with NCI-H322M lung, 5.95% (active); in the test with HOP-62 NSCLC, 11.4%; with NCI-H460 lung, 10.8%; in the test with HOP-92 NSCLC, -28.3% (active). In addition, the growth in the test on NCI-H522 lung is -45.2% (active); with A549/ATCC NSCLC, 27.4%; in the test with 786-0 renal, 11.9%; in the test on COLO 205 colon it was -55.8% (active); in the test with DU-145 prostate, 18.5%; in the test with K-562 leukemia, 8.69% (active). Also, the growth in the test on MALME-3M melanoma was 8.44% (active); in the test with MDA-MB-231 breast, -12.6% (active); with RXF 393 renal, -61% (active); with SF-268 CNS, 12.1%; with SF-295 CNS, -8.31% (active); in the test on SF-539 CNS, 8.35% (active). The growth is -20.8% (active) in the test on UACC-257 melanoma and 9.1% (active) in the test with M14 melanoma.
